# ± gives the standard deviation of the averaged measurements.
# How the values were obtained:
# MDA-MB-231 [1] = assay: cell viability relative to vehicle unstimulated control (fraction); higher = more viable cells; details: pre-treatment time: 18 h then 24 h IFNg/TNF
# MDA-MB-231 [2] = assay: kynurenine production, fold change vs DMSO IFNg/TNF control; higher = more kynurenine produced (less inhibition); details: pre-treatment time: 18 h then 24 h IFNg/TNF
# Procedure, shortened: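 Fold change over cytokine-stimulated vehicle wells on the same plate is the measure used for kynurenine production, averaged across duplicate plates in the first screening round. MDA-MB-231 cells, seeded 24 h beforehand at 7 × 10^4/well in 96-well plates, were pre-treated 18 h with each natural product in 0.1% DMSO and stimulated 24 h at 37°C with IFNγ (1 U/ml) and TNF (6.25 ng/ml). Supernatants were read at 492 nm following trichloroacetic acid and p-dimethylaminobenzaldehyde treatment, against 0–100 μM standards.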
# 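Wherever cell viability relative to vehicle unstimulated control is given: viability of the cells left after supernatant collection, read with Deep Blue dye added for 4 h, as absorbance at 570 nm minus 600 nm.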
SMILES,cell viability (MDA-MB-231 [1]),kynurenine production (MDA-MB-231 [2])
"CC12CCC(CC1)C(C)(C)O2 [1,8-cineole] (compound dose: 10 uM)",0.978 ± 0.067,0.913 ± 0.074
CC(=O)OC/C=C(C)/C=C/C=C(C)/C=C/C1=C(C)CCCC1(C)C [Retinyl acetate] (compound dose: 10 uM),0.9487 ± 0.0087,0.753 ± 0.084
C=C(C)[C@H]1CC=C(C)CC1 [(r)-(+)-limonene] (compound dose: 10 uM),0.986 ± 0.032,0.907 ± 0.04
C=C(CC[C@@H](C(=O)O)[C@H]1[C@H](O)C[C@@]2(C)C3=C(CC[C@]12C)[C@@]1(C)CC[C@H](OC(C)=O)C(C)(C)[C@@H]1CC3)C(C)C [Pachymic acid] (compound dose: 10 uM),0.862 ± 0.1,0.872 ± 0.093
C[C@@H]1O[C@@H](O[C@H]2[C@H](Oc3cc(O)c4c(c3)O[C@H](c3ccc(O)cc3)CC4=O)O[C@H](CO)[C@@H](O)[C@@H]2O)[C@H](O)[C@H](O)[C@H]1O [Naringin] (compound dose: 10 uM),1.02 ± 0.015,1.15 ± 0.036
CC(=O)O[C@@]12CO[C@@H]1C[C@H](O)[C@@]1(C)C(=O)[C@H](O)C3=C(C)[C@@H](OC(=O)[C@H](O)[C@@H](NC(=O)OC(C)(C)C)c4ccccc4)C[C@@](O)([C@@H](OC(=O)c4ccccc4)[C@H]21)C3(C)C [Docetaxel] (compound dose: 10 uM),0.923 ± 0.067,0.758 ± 0.051
O=c1cc(-c2ccc(O)c(O)c2)oc2c([C@@H]3O[C@H](CO)[C@@H](O)[C@H](O)[C@H]3O)c(O)cc(O)c12 [Orientin] (compound dose: 10 uM),0.922 ± 0.069,0.918 ± 0.1
